Results taken from PubChem BioAssay (Tox21).
Inconclusive results are not listed. Active and inactive are the calls of the source. The call rests on the fitted dose curve; in most records, active means well fitted curve in the direction sought with a large enough effect in the repeat runs; inconclusive means weak or mixed curves; inactive means no such curve, though single readings can be large; an effect the other way counts as inactive or inconclusive.

What was measured:
[1] = A CellTox Green Cytotoxicity Assay to monitor cytotoxicity in HEK293 cells - 32 hour (AID 1224881); further: nearly all actives have a fitted effect of over 40% in size
Procedure, shortened: (§1)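 HEK293 cells, 600/well, were preincubated 5 hours and then exposed to compounds at 37 C for up to 40 hours. A cell-impermeant cyanine dye staining dead-cell DNA was read by fluorescence at 0, 8, 16, 24, 32 and 40 h time points.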

[2] = A CellTox Green Cytotoxicity Assay to monitor cytotoxicity in HepG2 cells - 0 hour (AID 1224882); further: nearly all actives have a fitted effect of over 35% in size
Procedure, shortened: (§2)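 HepG2 cells, 600/well, preincubated 5 h with CellTox Green dye, then exposed to Tox21 compounds in DMSO at 37 C for up to 40 h. Dead-cell DNA fluorescence read at the indicated time point.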

[3] = A CellTox Green Cytotoxicity Assay to monitor cytotoxicity in HepG2 cells - 32 hour (AID 1224883); further: nearly all actives have a fitted effect of over 50% in size
Procedure, shortened: as §2

[4] = A CellTox Green Cytotoxicity Assay to monitor cytotoxicity in HEK293 cells - 8 hour (AID 1224884); further: nearly all actives have a fitted effect of over 35% in size
Procedure, shortened: as §1

[5] = qHTS RealTime-Glo MT Cell Viability Assay in HepG2 cells - 16 hour (AID 1224885); further: nearly all actives have a fitted effect of over 50% in size
Procedure, shortened: (§3)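 Luminescence read-out: viable HepG2 cells reduce a prosubstrate to a NanoLuc substrate, giving a signal proportional to live cell number. Reads taken at 0, 8, 16, 24, 32 and 40 h of compound exposure at 37 C.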

[6] = qHTS RealTime-Glo MT Cell Viability Assay in HEK293 cells - 24 hour (AID 1224886); further: top concentration of the series differs between compounds; nearly all actives have a fitted effect of over 50% in size
Procedure, shortened: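 Nonlytic real-time viability readout: viable cells convert prosubstrate to NanoLuc substrate, giving luminescence proportional to live cell number. HEK293, 600 cells/well, compound added after 5 h, continuous culture at 37 C.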

[7] = qHTS RealTime-Glo MT Cell Viability Assay in HEK293 cells - 8 hour (AID 1224887); further: top concentration of the series differs between compounds; nearly all actives have a fitted effect of over 50% in size
Procedure, shortened: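 600 cells/well were plated with the nonlytic NanoLuc/prosubstrate reagent, pre-incubated 5 h, then given 23 nL of compound in DMSO. Incubation at 37 C for 40 h, with luminescence from viable-cell-reduced substrate read repeatedly from 0 h.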

[8] = A CellTox Green Cytotoxicity Assay to monitor cytotoxicity in HEK293 cells - 16 hour (AID 1224888); further: nearly all actives have a fitted effect of over 35% in size
Procedure, shortened: as §1

[9] = qHTS RealTime-Glo MT Cell Viability Assay in HepG2 cells - 0 hour (AID 1224889); further: nearly all actives have a fitted effect of over 50% in size
Procedure, shortened: as §3

[10] = A CellTox Green Cytotoxicity Assay to monitor cytotoxicity in HepG2 cells - 8 hour (AID 1224890); further: nearly all actives have a fitted effect of over 45% in size
Procedure, shortened: as §2
On the % scale 0 is the no-effect control and ±100 the full control effect.

CC(=O)SCc1ccco1
inactive: Potency [1] | Potency [2] | Potency [3] | Potency [4] | Potency [5] | Potency [6] | Potency [7] | Potency [8] | Potency [9] | Potency [10]

N#CCCNCCC#N
inactive: Potency [1] | Potency [2] | Potency [3] | Potency [4] | Potency [5] | Potency [6] | Potency [7] | Potency [8] | Potency [9] | Potency [10]

N#CCc1cccc(C(F)(F)F)c1
inactive: Potency [1] | Potency [2] | Potency [3] | Potency [4] | Potency [5] | Potency [6] | Potency [7] | Potency [8] | Potency [9] | Potency [10]

CCCCOC(=O)/C=C\C(=O)OCCCC
inactive: Potency [1] | Potency [2] | Potency [3] | Potency [4] | Potency [5] | Potency [6] | Potency [7] | Potency [8] | Potency [9]

COc1ccc([C@@H]2Sc3ccccc3N(CCN(C)C)C(=O)[C@@H]2OC(C)=O)cc1
inactive: Potency [1] | Potency [2] | Potency [3] | Potency [4] | Potency [5] | Potency [6] | Potency [7] | Potency [8] | Potency [9] | Potency [10]

C=C(C)C(=O)OCCN(C)C
inactive: Potency [1] | Potency [2] | Potency [3] | Potency [4] | Potency [5] | Potency [6] | Potency [7] | Potency [8] | Potency [9] | Potency [10]

CC(=O)OCCc1ccccc1
inactive: Potency [1] | Potency [2] | Potency [3] | Potency [4] | Potency [5] | Potency [6] | Potency [7] | Potency [8] | Potency [9] | Potency [10]

O=C(CCN1CCN2CCCC2C1)N1c2ccccc2Sc2ccc(Cl)cc21 (stereo not given)
inactive: cytotoxicity increase [1] 1.45% [at 15.8 µM] | cytotoxicity [2] 0.972% [at 15.8 µM] | cytotoxicity increase [3] 16.3% [at 15.8 µM] | cytotoxicity increase [4] -4.39% [at 15.8 µM] | activity change, negative = cytotoxic [5] -5.42% [at 15.8 µM] | activity change, negative = cytotoxicity [6] -17.5% [at 15.8 µM] | activity change, negative = cytotoxicity [7] -6.11% [at 15.8 µM] | activity change [8] 1.83% [at 15.8 µM, hits give high values] | activity change, negative = cytotoxicity [9] -0.655% [at 15.8 µM] | cytotoxicity increase [10] 7.39% [at 15.8 µM]

O=C(NN1CCCC1)NS(=O)(=O)c1ccc(Cl)cc1
inactive: Potency [1] | Potency [2] | Potency [3] | Potency [4] | Potency [5] | Potency [6] | Potency [7] | Potency [8] | Potency [9] | Potency [10]

FC(F)(F)C(F)(F)C(F)(F)C(F)(F)C(F)(F)C(F)(F)CCI
inactive: Potency [1] | Potency [2] | Potency [3] | Potency [4] | Potency [5] | Potency [6] | Potency [7] | Potency [8]

CC[C@H](C)[C@@H](C(=O)O)n1sc2ccccc2c1=O
inactive: Potency [1] | Potency [2] | Potency [3] | Potency [4] | Potency [5] | Potency [6] | Potency [7] | Potency [8] | Potency [9] | Potency [10]

Oc1ccc(C(O)CNCCCCCCNCC(O)c2ccc(O)c(O)c2)cc1O (stereo not given)
inactive: Potency [1] | Potency [2] | Potency [3] | Potency [4] | Potency [5] | Potency [6] | Potency [7] | Potency [8] | Potency [9] | Potency [10]

CC(C)c1ccccc1C(C)C
inactive: Potency [1] | Potency [2] | Potency [3] | Potency [4] | Potency [5] | Potency [6] | Potency [7] | Potency [8]

CCOc1ccc2[nH]cc(C(=O)NCc3ccccc3)c(=O)c2n1
inactive: Potency [1] | Potency [2] | Potency [3] | Potency [4] | Potency [5] | Potency [6] | Potency [7] | Potency [8] | Potency [9] | Potency [10]

Cc1cc(CC(=O)O)c(C)n1-c1ccc(Cl)cc1
inactive: Potency [1] | Potency [2] | Potency [3] | Potency [4] | Potency [5] | Potency [6] | Potency [7] | Potency [8] | Potency [9] | Potency [10]

CN1CCN(C2=Nc3ccccc3Sc3ccc(Cl)cc32)CC1
inactive: Potency [1] | Potency [2] | Potency [3] | Potency [4] | Potency [5] | Potency [6] | Potency [7] | Potency [8] | Potency [9] | Potency [10]

Cl/C(=C\n1cncn1)c1ccc(Cl)cc1Cl
inactive: Potency [1] | Potency [2] | Potency [3] | Potency [4] | Potency [5] | Potency [6] | Potency [7] | Potency [8] | Potency [9] | Potency [10]

CNS(=O)(=O)Cc1ccc2[nH]cc(CCN(C)C)c2c1
inactive: Potency [1] | Potency [2] | Potency [3] | Potency [4] | Potency [5] | Potency [6] | Potency [7] | Potency [8] | Potency [9] | Potency [10]

CCCCCCCCCC(=O)OCC
inactive: Potency [1] | Potency [2] | Potency [3] | Potency [4] | Potency [5] | Potency [6] | Potency [7] | Potency [8] | Potency [9] | Potency [10]

CCCCC(CC)(CO)CO
inactive: Potency [1] | Potency [2] | Potency [3] | Potency [4] | Potency [5] | Potency [6] | Potency [7] | Potency [8] | Potency [9] | Potency [10]

CCOC(=O)C1=NN(c2ccccc2)C(=O)C1
inactive: Potency [1] | Potency [2] | Potency [3] | Potency [4] | Potency [5] | Potency [6] | Potency [7] | Potency [8] | Potency [9] | Potency [10]

CC(=O)N(CC(=O)N(C)C)c1ccccc1
inactive: Potency [1] | Potency [2] | Potency [3] | Potency [4] | Potency [5] | Potency [6] | Potency [7] | Potency [8] | Potency [9] | Potency [10]

Cc1ccc(C)o1
inactive: Potency [1] | Potency [2] | Potency [3] | Potency [4] | Potency [5] | Potency [6] | Potency [7] | Potency [8] | Potency [9] | Potency [10]
